Screens as filed in PubChem BioAssay.
Most compounds without a hit are left out; they make up all but 12% or so of the library.
Sfp PPTase inh – qHTS Assay for Inhibitors of Bacillus subtilis Sfp phosphopantetheinyl transferase (PPTase); 4'-phosphopantetheinyl transferase ffp (Bacillus subtilis), Q9F4F7; Biochemical Sfp PPTase activity, qHTS; Potency, µM, actives largely listed as inhibitors; 310,000 compounds, 3.5% hits;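 further: the enzyme is Sfp with the accession as filed and its product quenches rhodamine fluorescence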
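With Hepes-Na pH 7.6 buffer containing 10 mM MgCl2, Sfp (15 nM) modified BHQ-2-YbbR (12.5 uM) using rhodamine-CoA (5 uM). Two reads 30 minutes apart at 525/598 nm yielded each well's rate.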
BAZ2B inh – qHTS Assay for Inhibitors of BAZ2B. AID 504333, 2011. 360,000 compounds, 4.4% hits. AlphaScreen BAZ2B-H3K14Ac peptide displacement. Potency, µM (top dose mostly 114 µM), actives largely listed as inhibitors. Bromodomain adjacent to zinc finger domain protein 2B (Homo sapiens), Q9UIF8; further: nearly all actives have a fitted effect of over 60% in size
Target sequence (Q9UIF8 whole entry, looked up, the tested form may be a part): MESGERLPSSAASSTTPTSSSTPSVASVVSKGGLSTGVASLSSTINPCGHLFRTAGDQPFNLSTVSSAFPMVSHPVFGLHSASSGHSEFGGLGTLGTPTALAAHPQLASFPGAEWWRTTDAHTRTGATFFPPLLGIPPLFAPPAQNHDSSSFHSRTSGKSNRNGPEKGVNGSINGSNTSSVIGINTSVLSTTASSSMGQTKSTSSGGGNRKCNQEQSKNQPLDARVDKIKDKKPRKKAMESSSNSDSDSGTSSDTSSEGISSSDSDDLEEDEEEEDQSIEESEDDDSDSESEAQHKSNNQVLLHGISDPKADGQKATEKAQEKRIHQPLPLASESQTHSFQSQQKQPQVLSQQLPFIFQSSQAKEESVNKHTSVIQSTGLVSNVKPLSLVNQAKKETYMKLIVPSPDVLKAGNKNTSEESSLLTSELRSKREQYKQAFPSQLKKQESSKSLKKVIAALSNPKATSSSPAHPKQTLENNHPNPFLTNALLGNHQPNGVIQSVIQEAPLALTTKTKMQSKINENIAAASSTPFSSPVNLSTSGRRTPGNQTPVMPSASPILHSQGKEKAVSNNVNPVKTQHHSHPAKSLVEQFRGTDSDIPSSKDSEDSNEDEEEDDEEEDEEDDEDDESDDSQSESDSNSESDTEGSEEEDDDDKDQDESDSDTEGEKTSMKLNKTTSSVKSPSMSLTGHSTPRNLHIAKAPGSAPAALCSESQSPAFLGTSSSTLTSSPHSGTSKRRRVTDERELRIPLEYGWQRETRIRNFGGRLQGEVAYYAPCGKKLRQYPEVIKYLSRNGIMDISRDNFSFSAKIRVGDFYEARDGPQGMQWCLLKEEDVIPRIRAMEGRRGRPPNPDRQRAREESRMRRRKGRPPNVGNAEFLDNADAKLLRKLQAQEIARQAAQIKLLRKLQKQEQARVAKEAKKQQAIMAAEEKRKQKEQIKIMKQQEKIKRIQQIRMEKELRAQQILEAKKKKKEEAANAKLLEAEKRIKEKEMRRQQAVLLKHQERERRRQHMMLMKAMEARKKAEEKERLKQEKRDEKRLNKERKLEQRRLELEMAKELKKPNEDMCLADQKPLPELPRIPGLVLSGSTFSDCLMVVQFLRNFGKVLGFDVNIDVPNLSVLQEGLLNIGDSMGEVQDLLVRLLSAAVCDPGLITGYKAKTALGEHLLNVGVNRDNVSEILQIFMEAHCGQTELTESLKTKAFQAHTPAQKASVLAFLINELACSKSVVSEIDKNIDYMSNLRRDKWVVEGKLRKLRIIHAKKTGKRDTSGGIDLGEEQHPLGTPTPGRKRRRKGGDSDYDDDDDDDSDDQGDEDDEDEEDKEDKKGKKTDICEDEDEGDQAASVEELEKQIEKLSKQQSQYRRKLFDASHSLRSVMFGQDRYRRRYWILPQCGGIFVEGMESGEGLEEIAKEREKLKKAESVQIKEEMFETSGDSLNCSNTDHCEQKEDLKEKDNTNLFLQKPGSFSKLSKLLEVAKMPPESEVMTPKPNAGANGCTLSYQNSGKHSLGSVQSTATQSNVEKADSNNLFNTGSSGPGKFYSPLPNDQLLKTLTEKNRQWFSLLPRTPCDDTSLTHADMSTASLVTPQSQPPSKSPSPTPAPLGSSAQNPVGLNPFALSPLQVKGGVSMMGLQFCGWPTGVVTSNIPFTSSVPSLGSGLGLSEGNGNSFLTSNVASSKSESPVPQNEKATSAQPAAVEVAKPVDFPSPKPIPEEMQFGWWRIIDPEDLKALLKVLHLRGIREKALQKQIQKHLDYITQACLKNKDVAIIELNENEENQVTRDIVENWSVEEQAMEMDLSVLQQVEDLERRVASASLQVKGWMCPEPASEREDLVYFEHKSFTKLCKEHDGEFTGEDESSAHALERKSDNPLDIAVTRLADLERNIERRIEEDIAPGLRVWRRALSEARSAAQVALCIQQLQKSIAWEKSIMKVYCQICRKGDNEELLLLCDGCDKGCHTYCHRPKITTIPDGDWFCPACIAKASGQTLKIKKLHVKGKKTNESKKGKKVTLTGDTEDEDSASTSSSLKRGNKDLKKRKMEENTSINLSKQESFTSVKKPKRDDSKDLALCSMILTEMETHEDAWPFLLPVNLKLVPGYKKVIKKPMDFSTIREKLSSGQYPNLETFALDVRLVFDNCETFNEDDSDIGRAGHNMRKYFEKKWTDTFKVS
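AlphaScreen luminescence quantifies BAZ2B engagement of H3K14Ac peptide; the protein and biotinylated peptide are both at 50 nM final, buffer PBS pH 7.4 with 0.01% Tween-20, all steps at room temperature.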
JMJD2A Tudor – qHTS Assay for Inhibitors of JMJD2A-Tudor Domain; AlphaScreen JMJD2A-Tudor / H3K4me3 peptide binding; Potency, µM (doses to about 114 µM), hits mostly inhibitors; 390,000 compounds, 4.4% hits; AID 504339, 2011; further: nearly all actives have a fitted effect of over 50% in size
HP1b binding inh – HTS for Inhibitors of HP1-beta Chromodomain Interactions with Methylated Histone Tails; AlphaScreen HP1-beta / biotin-H3K9me3 peptide binding; Potency, µM (highest dose often 114 µM), actives largely listed as inhibitors; 390,000 compounds, 0.56% hits; further: nearly all actives have a fitted effect of over 70% in size
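Compound inhibition of the preformed complex between 50 nM HP1-beta and 50 nM biotinylated H3K9me3 peptide was read by AlphaScreen. Buffer was PBS pH 7.4 with 0.01% Tween-20. Incubations ran 30 min at room temperature, with 10 ug/mL donor/acceptor beads.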
L3MBTL1 inh – qHTS Assay for the Inhibitors of L3MBTL1. 230,000 compounds, 0.66% hits. Potency, µM (top dose mostly 57.1 µM), most hits filed as inhibitors. AID 485360, 2010. AlphaScreen L3MBTL1–H3K9me1 peptide binding; further: nearly all actives have a fitted effect of over 60% in size
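AlphaScreen proximity signal between nickel-chelate acceptor and streptavidin donor beads (final 10 ug/mL) reports binding of 50 nM L3MBTL1 to 75 nM biotin-H3 K9me1 peptide; complex incubated with compounds 30 min at room temperature; cefsulodin titration as control.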
G9a block – qHTS Assay for Inhibitors of Histone Lysine Methyltransferase G9a. Histone-lysine N-methyltransferase EHMT2 (Homo sapiens), Q96KQ7. G9a H3K9 monomethylation, AlphaScreen, 2 h. Potency, µM (top dose mostly 102 µM), usual class: inhibitors. 350,000 compounds, 8.8% hits; further: nearly all actives have a fitted effect of over 75% in size
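AlphaScreen read-out: biotin-H3K9 peptide (500 nM) methylation by 20 nM enzyme with 20 uM SAM, 2 h at room temperature after 15 min compound preincubation; anti-monomethyl H3K9 antibody plus donor/acceptor beads, 10 min dark.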
Hits are given with their value; . = inactive; ? = inconclusive; / = no result given; ! = not active in a repeat; [ ] = remark or other dose. The call rests on the fitted dose curve; in most records, active means well fitted curve in the direction sought with a large enough effect; inconclusive means small, poorly fitted or top-dose-only effect, or another doubt; inactive means no such curve, though single readings can be large; an effect the other way counts as inactive or inconclusive.

SMILES	Sfp PPTase inh	BAZ2B inh	JMJD2A Tudor	HP1b binding inh	L3MBTL1 inh	G9a block
CCOC(=O)CNC(=O)CSc1nc(-c2ccc(OC)cc2)ns1	39.8µM	.	.	?	.	17.8µM
CCc1ccccc1NC(=O)CCc1c(C)nc2cc(-c3ccccc3)nn2c1C	/	.	.	.	/	.
CCn1nc(C)c(NC(=O)Nc2cccc(Cl)c2Cl)c1C	.	.	.	.	.[11.4 µM]	.
Cc1cc(-c2n[nH]c(=S)n2Cc2ccccc2)cs1	.	.	18µM	.	.	1.3µM
Cc1ccc(C(=O)N2NC(c3ccc(F)cc3)C3C(=O)N(c4ccc(C)c(C)c4)C(=O)C32)cc1 (stereo not given)	.	.	.	.	?	56µM
O=C(Nc1cccc([N+](=O)[O-])c1)c1cnccn1	.	50.1µM	?	.	.	.
Cc1ccc2nc(CN3CCN(S(=O)(=O)c4ccc(F)cc4)CC3)oc2c1	/	.	.	.	/	.
CC(C)C(NC(=O)c1ccccc1NC(=O)c1ccccc1)C(=O)NCCCn1ccnc1 (stereo not given)	.	.	.	.	/	.
Cn1nccc1C(=O)Nc1sc2c(c1C#N)CCCC2	.	.	.	.	/	.
Cc1cc(C)n2c(SCC(=O)Nc3cccc(S(N)(=O)=O)c3)nnc2n1	/	/	.	.	.	/
CN(C)c1ccc(-c2nc3ccccc3n2C)cc1	?	?	.	.	.	?
CC1(C)CCC[C@@](C)([C@H]2CC[C@]3(C)[C@@H]2[C@H](O)C[C@@H]2[C@@]4(C)CC[C@H](O)C(C)(C)[C@@H]4CC[C@]23C)O1	.	/	/	/	/	/
S=c1[nH]nc(-c2ccccc2)n1Cc1ccccc1	.	.	11µM	.	.	.[2.33 µM]
NS(=O)(=O)c1ccc(NC(=S)Nc2ccc(S(=O)(=O)N3CCCC3)cc2)cc1	50.1µM	.	.	.	/	?
Oc1[nH]c2ccccc2c1N=Nc1ccccc1Cl	/	/	.	.	/	/
COc1ccc(-c2csc(NS(=O)(=O)c3ccc([N+](=O)[O-])cc3)n2)cc1	.	35µM	?	.	.	?
CC1CCC2(CC1)Nc1ccccc1C(=O)N2c1ccccc1 (stereo not given)	.	.	.	.	/	70.8µM
CN(C)S(=O)(=O)c1cccc2c1C(=O)c1ccccc1C2=O	.	.	.	.	.	?
COc1cc(OC)c(NC(=O)Cn2c(SCc3ccccc3F)nc3cccnc32)cc1Cl	/	.	.	.	/	.
Cn1c(-c2ccc(Br)o2)nc2ccccc21	40µM	.	.	.	.	.
COc1cc(/C=N/N(c2ccccc2)c2ccccc2)ccc1O	.	45µM	32µM	.	.	28µM
CCOc1ccc(NC(=O)CS(=O)(=O)Cc2nc(-c3ccc(C)cc3)oc2C)cc1	/	.	.	.	/	.
CC(C)CC(=O)Nc1nc2ccc(S(C)(=O)=O)cc2s1	20µM	.	.	.	.	50µM
CCOc1ccc(N2CC(C(=O)NCCc3ccc(S(N)(=O)=O)cc3)CC2=O)cc1 (stereo not given)	.	.	.	.	/	25µM
Cc1cccc(C(=O)NCc2ccco2)c1	.	?	?	.	.[2.29 µM]	.[0.501 µM]
SMILES	Sfp PPTase inh	BAZ2B inh	JMJD2A Tudor	HP1b binding inh	L3MBTL1 inh	G9a block
C=CCc1ccccc1OCCNCc1ccccc1	.	?	0.89µM	?	/	8.9µM
COc1cccc(CNS(=O)(=O)c2cnc(N)nc2)c1	/	.	.	.	/	.
CC1C(=O)Nc2ccc(S(=O)(=O)NCc3ccc(N(C)C)cc3)cc2NC1=O (stereo not given)	/	.	.	.	/	.
Cc1ccc(/C=C/C(=O)Nc2cccnc2)o1	.	.	?	?	.	3.5µM
CCN(Cc1ccccc1)S(=O)(=O)c1ccc(C(=O)N(CCCN(C)C)c2nc3cc(OC)ccc3s2)cc1	/	?	?	.	.	45µM
C=CCNC(=S)NNc1nc2sc3c(c2c(=O)[nH]1)CC(C)(C)OC3	7.08µM	.	.	.	.	/
CC(Oc1cc2oc(=O)c3c(c2cc1Cl)CCC3)C(=O)NCCCN1CCCC1=O (stereo not given)	.	.	.	.	/	.
O=c1c2ccccc2cnn1Cc1n[nH]c(=S)n1-c1ccccc1Cl	.	.	31.6µM	.	.	4.47µM
COc1cc(C(=O)NNC(=S)NC(=O)c2ccccc2C)cc(OC)c1OC	.	.	.	.	.	?
COc1ccccc1NC(=O)c1cc2cc(Br)ccc2cc1O	?	50.1µM	?	.	/	?
COc1ccc(-n2ncc3c2CC(C)(C)CC3NC(=O)c2ccoc2C)cc1 (stereo not given)	.	?	.	.	/	.
COC(=O)c1sccc1N/N=C/c1cccc(Oc2ccccc2)c1	.	.	.	.	.	.
Cc1nc2ccc(NC(=S)NCCCO)cc2nc1C	56µM	.	.	79µM	.	28µM
CCNC(=O)CSC1=N/C(=C\c2ccc(O)c(OCC)c2)C(=O)N1c1ccc(OC(F)F)cc1	.	.	.	.	/	.
O=C(O)Cc1csc(NC(=O)CSc2cccc(C(=O)O)n2)n1	.	.	89.1µM	.	/	/
Cn1cccc1-c1cc(C(=O)N2CCc3c([nH]c4ccccc34)C2c2ccccn2)[nH]n1 (stereo not given)	?	35.5µM	50.1µM	?	.	35.5µM
COC(=O)CCC(C)C1CCC2C3CCC4CC(O)CCC4(C)C3=CC(=O)C12C (stereo not given)	/	/	.	.	/	/
NN(CCO)C(=S)Nc1ccc(Cl)cc1	.	?	.	.	.	11µM
Cc1ccc(NC2CC(=O)N(Cc3ccccc3)C2=O)cc1 (stereo not given)	.	.	.	.	/	.[2.33 µM]
C/C(=C\c1ccccc1)C(=O)Nc1ccc(S(=O)(=O)Nc2ncccn2)cc1	.	.	.	.	/	.
Cc1cc(N2CCCC2)ccc1NC(=O)CN1C(=O)NC(C)(c2ccccc2)C1=O (stereo not given)	.	25µM	?	.	/	/
CCOC(=O)/C(=N/Nc1ccc(OC)cc1)Sc1nnc(CCc2ccccc2)n1-c1ccccc1	.	.	.	.	.	?
CC(=O)O[C@H]1C(=O)[C@@]2(C)[C@H]([C@H](OC(=O)c3ccccc3)[C@]3(O)C[C@H](OC(=O)[C@H](O)[C@@H](NC(=O)c4ccccc4)c4ccccc4)C(C)=C1C3(C)C)[C@]1(OC(C)=O)CO[C@@H]1C[C@@H]2O	50µM!	.	.	.	.	.[12.7 µM]
O=C(N/N=C/c1ccc([N+](=O)[O-])o1)C1CC1	.	50.1µM	?	.	?	?
Cc1cc(Cl)c2oc(C(=O)N(C)CCc3cnn(C)c3)c(C)c2c1	.	.	?	.	/	.
